Assay [1] can be described thus: compound effects on lung adenocarcinoma cell viability – A549, calcein-AM fluorescence, 48 h, basal, profiling panel (AID 1162). Note: test concentration not given here. The following applies: higher = more signal.
Assay [2] can be described thus: compound effects on differentiated 3T3-L1 adipocyte viability – cell-based, 3T3-L1 adipocytes, calcein-AM fluorescence, 48 h, basal, profiling panel (AID 1163). Note: test concentration not given here. The following applies: 3T3-L1 adipocytes viability, higher = more signal.
Assay [3] is described as follows: compound effects on hepatocellular carcinoma cell viability – HepG2, calcein-AM fluorescence, 48 h, basal, profiling panel (AID 1164). Note: test concentration not given here. Conditions: higher = more signal.
Assay [4] is described as follows: compound effects on multiple myeloma cell viability – MM1S, calcein-AM fluorescence, 48 h, basal, profiling panel (AID 1165).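 Note: viability of MM1S multiple myeloma cells under basal unstimulated conditions; test concentration not given here.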 The following applies: higher = more signal.
A short description of assay [5]: calcein-AM signal in unstimulated myeloma cells – cell-based, calcein-AM fluorescence, 48 h, PK04 Diversity Set, profiling panel (AID 1166).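 Note: cells grown under basal conditions without added stimulus; test concentration not given here.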 The following applies: RPMI8226 myeloma viability, higher = more signal.
Assay [6] is described as follows: JC-1 mitochondrial signal, unstimulated HepG2 cells – cell-based, JC-1 fluorescence, 24 h, 100 nL compound, profiling panel (AID 1167). Note: test concentration not given here. Conditions: HepG2 mitochondrial potential, higher = more signal.
A short description of assay [7]: JC-1 mitochondrial signal, unstimulated adipocytes – cell-based, JC-1 fluorescence, 3T3-L1 adipocytes, 24 h, 100 nL compound, profiling panel (AID 1168). Note: test concentration not given here. The following applies: JC-1 mitochondrial fluorescence, higher = more signal, called active from +8 up or from −8 down.
A short description of assay [8]: JC-1 mitochondrial signal, unstimulated myeloma cells – cell-based, JC-1 fluorescence, RPMI8226, 24 h, 100 nL compound, profiling panel (AID 1169). Note: test concentration not given here. Conditions: JC-1 mitochondrial potential fluorescence, higher = more signal.
A short description of assay [9]: JC-1 mitochondrial signal, unstimulated MM1S myeloma – cell-based, JC-1 fluorescence, 24 h, 100 nL compound, profiling panel (AID 1170). Note: test concentration not given here. The following applies: MM1S mitochondrial potential, higher = more signal.
The nature of assay [10]: resazurin metabolic signal in A549 cells – cell-based, resazurin fluorescence, 24 h, PK04 Diversity Set, profiling panel (AID 1171). Note: test concentration not given here. Conditions: A549 viability, higher = more signal, called active from +8 up or from −8 down. (Resazurin is reduced to fluorescent resorufin, in cell work by metabolically active cells.)
Assay [11] in a line: resazurin metabolic signal in HepG2 cells – cell-based, resazurin fluorescence, 24 h, PK04 Diversity Set, profiling panel (AID 1172). Note: test concentration not given here. The following applies: HepG2 viability, higher = more signal.
Assay [12] in a line: budding yeast growth changes without added modifier – OD600, strain BY4716, 24 h, basal condition, primary screen (AID 1173). The following applies: S. cerevisiae BY4716 growth, OD600, 24 h; higher = more signal, called active from +8 up or from −8 down.
Assay [13] can be described thus: viability profiling in MM1S myeloma cells – cell-based, resazurin fluorescence, basal, 24 h, PK04 Diversity Set, profiling panel (AID 1174). Note: test concentration not given here. The following applies: higher = more signal, called active from +8 up or from −8 down.
Assay [14] deals with Dihydroorotate dehydrogenase (quinone), mitochondrial (Plasmodium falciparum (isolate 3D7)) (UniProt Q08210). Put plainly: inhibition of P. falciparum DHODH – biochemical, C-terminal His tag, absorbance 600 nm, primary screen (AID 1175).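 Note: recombinant parasite enzyme with a five histidine tag at its C terminus; test concentration not given here.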 Conditions: PfDHODH enzyme, DCIP absorbance 600 nm; higher = more signal, called active from +8 up or from −8 down.
Dihydroorotate dehydrogenase (quinone), mitochondrial (Plasmodium falciparum (isolate 3D7)), sequence (Q08210 whole entry, looked up): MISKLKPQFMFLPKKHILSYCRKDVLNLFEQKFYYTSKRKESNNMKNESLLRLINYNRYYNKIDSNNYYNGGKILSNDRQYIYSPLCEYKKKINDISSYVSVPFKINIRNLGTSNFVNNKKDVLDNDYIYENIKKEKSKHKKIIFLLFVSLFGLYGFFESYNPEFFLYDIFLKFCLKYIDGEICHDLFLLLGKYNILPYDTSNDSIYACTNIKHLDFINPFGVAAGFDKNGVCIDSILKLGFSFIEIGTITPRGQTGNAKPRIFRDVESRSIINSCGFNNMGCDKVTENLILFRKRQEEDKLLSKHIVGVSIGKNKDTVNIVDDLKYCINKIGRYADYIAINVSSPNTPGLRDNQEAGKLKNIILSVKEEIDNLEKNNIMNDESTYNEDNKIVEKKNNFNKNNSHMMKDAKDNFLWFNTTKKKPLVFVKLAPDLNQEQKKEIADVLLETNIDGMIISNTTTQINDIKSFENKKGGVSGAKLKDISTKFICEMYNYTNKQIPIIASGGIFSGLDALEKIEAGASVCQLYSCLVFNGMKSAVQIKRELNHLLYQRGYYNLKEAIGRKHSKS
Assay [15] is described as follows: inhibition of PAO1 biofilm formation – strain PAO1, LB-PBS medium, absorbance 600 nm, primary screen (AID 1176). Note: test concentration not given here. The following applies: P. aeruginosa PAO1 growth/biofilm, A600, 12 h; higher = more signal.
Assay [16] can be described thus: growth modulation of vineyard yeast isolate – strain RM11-1a, OD600, basal, 24 h, primary screen (AID 1177).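 Note: cultures grown under basal conditions with no added stressor; test concentration not given here.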 Conditions: S. cerevisiae RM11-1a growth, OD600, 24 h; higher = more signal, called active from +8 up or from −8 down.
Assay [17] in a line: growth of efflux-deficient E. coli DRC39 – strain DRC39, OD650, 24 h, E. coli filamentation inducers, primary screen (AID 1178).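 Note: growth measured as culture turbidity by optical density at 650 nm; test concentration not given here.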 Conditions: E. coli DRC39 acrAB, higher = more signal, called active from +8 up or from −8 down.
The nature of assay [18]: growth of efflux-deficient E. coli DRC39 – strain DRC39, OD650, 48 h, E. coli filamentation inducers, primary screen (AID 1179).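 Note: screen aims at cell division blockers that make cells filament.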 The following applies: E. coli DRC39 delta-acrAB growth, higher = more signal, called active from +8 up or from −8 down.
A short description of assay [19]: viability profiling in RPMI8226 myeloma cells – cell-based, resazurin fluorescence, basal, 24 h, PK04 Diversity Set, profiling panel (AID 1180).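 Note: RPMI8826 multiple myeloma cell line at 5000 cells per well; test concentration not given here.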 Conditions: higher = more signal.
For assay [20], the target named is E3 ubiquitin-protein ligase XIAP (Homo sapiens) (UniProt P98170). Put plainly: small molecules binding XIAP protein – biophysical, small-molecule microarray, fluorescence 635 nm, primary screen (AID 1181).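 Note: score merges 667 nm emission and signal to noise over triplicate slides.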 The following applies: higher = more signal.
E3 ubiquitin-protein ligase XIAP (Homo sapiens), sequence (P98170 whole entry, looked up): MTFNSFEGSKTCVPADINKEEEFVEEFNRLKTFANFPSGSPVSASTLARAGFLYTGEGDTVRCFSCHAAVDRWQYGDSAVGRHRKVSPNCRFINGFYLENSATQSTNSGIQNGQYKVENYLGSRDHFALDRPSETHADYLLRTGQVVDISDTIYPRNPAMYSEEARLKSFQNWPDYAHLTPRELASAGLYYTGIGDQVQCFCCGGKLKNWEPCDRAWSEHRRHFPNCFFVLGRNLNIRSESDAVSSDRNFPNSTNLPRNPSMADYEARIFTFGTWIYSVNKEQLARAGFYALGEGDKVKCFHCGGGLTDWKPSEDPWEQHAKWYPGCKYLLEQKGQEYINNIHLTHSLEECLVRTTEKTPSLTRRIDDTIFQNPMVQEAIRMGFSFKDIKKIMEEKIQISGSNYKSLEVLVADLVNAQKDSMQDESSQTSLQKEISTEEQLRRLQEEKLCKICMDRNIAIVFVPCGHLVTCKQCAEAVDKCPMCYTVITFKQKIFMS

SMILES strings stand for the structures. Calls of active or inactive are those of the source. Unless noted, the rule behind the calls is not given here.

As to `COCCOC(=O)N1C(=O)[C@@]2(c3cc(C#CC4=CCCCC4)ccc31)[C@H](C(=O)N1CCN(c3ncccn3)CC1)[C@H]1C(=O)O[C@H](c3ccccc3)[C@H](c3ccccc3)N1[C@@H]2c1ccccc1OCCO`, the z-score was -0.793 in assay [1]; 1.36 in [2]; -0.435 in assay [3]; -1.24 in [4]; -1.88 in assay [5]; -0.0311 in [6]. Further, the z-score in assay [7] was 10.6 (active); in [8], -0.645; in assay [9] it was -1.47; in assay [10], 0.738 (inactive); in assay [11] it was 1.32; in [12], 1.23 (inactive). Also, the z-score is 1.02 (inactive) in assay [13]; 4.43 (inactive) in assay [15]; 1.64 (inactive) in [16]; -0.368 (inactive) in assay [17]; -0.514 (inactive) in assay [18]; 0.318 in assay [19]. Moreover, the composite z-score in [14] is 0.598 (inactive); in assay [20] it was -0.312.

Regarding `C=CCNC(=O)[C@@H]1[C@H]2C(=O)O[C@H](c3ccccc3)[C@H](c3ccccc3)N2[C@H](c2ccc(O)cc2)[C@@]12C(=O)Nc1ccc(C#CC3(O)CCCCCC3)cc12`, the z-score in assay [1] is -1.04; in assay [2], 0.889; in [3] it was -0.522; in [4], -1.67; in [5], -3.93; in assay [6], -2.28. Besides, the z-score is -0.41 (inactive) in assay [7]; -0.748 in [8]; -0.188 in [9]; 0.0696 (inactive) in assay [10]; -0.285 in assay [11]; 0.0504 (inactive) in assay [12]. Also, the z-score was -0.205 (inactive) in assay [13]; 0.498 (inactive) in assay [15]; 0.117 (inactive) in assay [16]; 0.6 (inactive) in assay [17]; 0.0092 (inactive) in [18]; -1.57 in [19]. Besides, the composite z-score in assay [14] is 0.0708 (inactive); in assay [20], -0.154.

As for `COC(=O)C1=CC(CCCO)=CC(c2ccc(CN3CCCC3)cc2)N(Cc2sc3ccccc3c2Cl)C=C1C(=O)OC` (stereo not given), the z-score in assay [1] is 1.38; in assay [2], 0.0739; in assay [3], 1.72; in assay [4], 0.217; in assay [5], 0.662; in [6], 4.71. The z-score in [7] is 0.531 (inactive); in assay [8] it was 0.393; in [9], 2.3; in [10], -0.142 (inactive); in assay [11], 0.666; in [12], -2.54 (inactive). The z-score in assay [13] is 0.691 (inactive); in [15], 0.186 (inactive); in assay [16], -1.62 (inactive); in assay [17], 0.735 (inactive); in assay [18] it was 1.29 (inactive); in assay [19] it was 0.85. The composite z-score is -1.63 (inactive) in assay [14] and -0.0084 in assay [20].

`C=CCC(OC(C)=O)[C@@H]1[C@@H](N(Cc2ccc(-c3cccc(C(F)(F)F)c3)o2)C(=O)Cc2ccc(F)cc2)c2cc(OCCCO)ccc2N1C(=O)c1ccc2ccccc2c1` (stereo not given in full): the z-score in assay [1] is -0.292; in [2] it was 0.499; in [3], 0.966; in assay [4], 0.353; in assay [5] it was 0.366; in [6], 2.03. Also, the z-score in assay [7] is 0.294 (inactive); in assay [8], -0.793; in assay [9], 0.251; in [10] it was 0.116 (inactive); in [11], 0.589; in [12] it was -0.382 (inactive). The z-score in assay [13] was 0.81 (inactive); in [15] it was -0.194 (inactive); in assay [16], -0.423 (inactive); in assay [17] it was 0.227 (inactive); in [18], 0.369 (inactive); in assay [19], 0.934. Also, the composite z-score was -1.26 (inactive) in assay [14] and -0.224 in [20].

Regarding `COCC(=C=CC[C@@H](O)c1ccc(OCCO)cc1)C[C@@H](O)COCc1ccccc1`, the z-score in assay [1] is 0.517; in assay [2], 0.657; in assay [3], 0.712; in assay [4], 0.105; in assay [5], 0.0253; in [6], -1.77. The z-score was 0.914 (inactive) in [7]; -0.725 in assay [8]; -1.03 in assay [9]; 0.583 (inactive) in assay [10]; 0.948 in assay [11]; -0.81 (inactive) in assay [12]. In addition, the z-score in assay [13] was 0.891 (inactive); in assay [15], 0.801 (inactive); in [16], -1.31 (inactive); in [17], 0.789 (inactive); in assay [18], 0.859 (inactive); in [19], 0.804. The composite z-score in assay [14] is -2.32 (inactive); in [20], 0.24.

The values above are taken from PubChem BioAssay.
